# Source: PubChem BioAssay
# HepG2 viability – HepG2 cytotoxicity, counter-screen for TGF-b inhibitors | AID 588856 | Potency, µM (top dose mostly 46.1 µM), for inactives: at the highest dose activity change, negative = cytotoxicity, hits mostly cytotoxic | HepG2 CAGA-GFP viability, ATP luminescence, 18 h | hit rate 0.76% among 410,000; also: potency is read from the fitted curve at half-maximal effect
#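 HepG2 CAGA-GFP cells (1000/well, DMEM with 1% FBS) received compound, then TGF-beta at 500 pg/mL final, and were incubated 18 hours at 37 degrees C. Viability was read by CellTiter-Glo luminescence. Media-only wells were set as complete cell-killing and DMSO as no toxicity.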
# TDP1 cell noCPT – qHTS for Inhibitors of human tyrosyl-DNA phosphodiesterase 1 (TDP1): qHTS in cells in absence of CPT; Potency, µM (series often up to 46.2 µM), inactives show top-dose activity change, negative = growth inhibition, usual class: inhibitors; hit rate 15% among 420,000; DT40 Tdp1-/- hTDP1 cells, no CPT, ATP luminescence, 48 h; also: potency is read from the fitted curve at half-maximal effect; % is scaled to controls: 0 for no effect and ±100 for the full control effect; nearly all actives have a fitted effect of over 55% in size
#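 Chicken DT40 Tdp1-/- cells complemented with human TDP1, screened without camptothecin (DMSO vehicle only), 400 cells/well. Compounds pin-transferred, cells incubated at 37 °C for at least 48 hr. Growth read as ATP-dependent luminescence (CellTiter-Glo, 30 min at RT).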
# TDP1 block – blocks human tyrosyl-DNA phosphodiesterase 1; Q9NUW8; recombinant TDP1, AlphaScreen DNA substrate cleavage; Potency, µM (doses to about 130 µM), inactives show at the top dose activity change, negative = inhibition, usual class: inhibitors; hit rate 0.28% among 350,000; AID 485290; also: potency is read from the fitted curve at half-maximal effect; % is scaled to controls: 0 for no effect and ±100 for the full control effect; nearly all actives have a fitted effect of over 40% in size
# Target sequence (Q9NUW8 whole entry, looked up): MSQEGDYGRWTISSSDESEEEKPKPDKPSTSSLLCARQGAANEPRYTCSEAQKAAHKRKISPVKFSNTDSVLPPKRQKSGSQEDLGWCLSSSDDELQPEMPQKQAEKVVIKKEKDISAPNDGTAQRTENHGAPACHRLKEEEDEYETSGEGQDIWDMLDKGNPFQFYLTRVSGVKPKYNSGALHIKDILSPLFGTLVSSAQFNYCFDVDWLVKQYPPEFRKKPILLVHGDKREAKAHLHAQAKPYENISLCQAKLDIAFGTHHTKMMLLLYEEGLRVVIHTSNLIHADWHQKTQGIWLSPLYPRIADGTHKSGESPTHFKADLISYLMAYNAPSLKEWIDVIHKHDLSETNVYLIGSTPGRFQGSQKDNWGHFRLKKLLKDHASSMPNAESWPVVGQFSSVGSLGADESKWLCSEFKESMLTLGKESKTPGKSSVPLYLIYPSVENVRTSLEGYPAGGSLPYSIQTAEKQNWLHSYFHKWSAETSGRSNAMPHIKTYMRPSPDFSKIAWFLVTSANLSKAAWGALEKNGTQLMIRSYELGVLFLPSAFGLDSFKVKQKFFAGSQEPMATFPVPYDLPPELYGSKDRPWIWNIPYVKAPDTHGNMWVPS
#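 Here, a 5' biotin and 3' phosphotyrosine-FITC DNA oligonucleotide reports Tdp1 activity: intact substrate bridges AlphaScreen beads, while cleavage leaves a 3' phosphate and drops signal. All incubations at room temperature.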
# TDP1 cell CPT – DT40-hTDP1 cell growth loss with CPT; chicken DT40 Tdp1-/-;hTDP1 cells + 20 nM CPT, ATP luminescence, 48 h; Potency, µM (top dose mostly 46.2 µM), without a hit: at the highest dose activity change, negative = growth inhibition, actives largely listed as inhibitors; hit rate 12% among 420,000; AID 686979; also: potency is read from the fitted curve at half-maximal effect; % is scaled to controls: 0 for no effect and ±100 for the full control effect; nearly all actives have a fitted effect of over 55% in size
#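 Chicken DT40 Tdp1-/- cells stably complemented with human TDP1 were seeded at 400 cells/well in medium containing 20 nM camptothecin, exposed to pin-transferred compounds, and grown at 37 °C for at least 48 hr. Viability was read as ATP luminescence.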
# TGFb inhibitor – blocks TGF-b signaling; Potency, µM (titrated, usually from 46.1 µM), for inactives: at the highest dose activity, negative = inhibition, hits mostly inhibitors; AID 588855; hit rate 1.2% among 410,000; HepG2 CAGA-GFP TGF-b/SMAD3 reporter, GFP fluorescence, 18 h; TGF-beta stimulated, 500 pg/mL final; also: potency is read from the fitted curve at half-maximal effect; % is scaled to controls: 0 for no effect and ±100 for the full control effect; nearly all actives have a fitted effect of over 65% in size
#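 Read-out: total well GFP (ex488/em500-530) summed from mean per-cell fluorescence. Cells: HEPG2 CAGA-GFP, 1% FBS DMEM, 18 h at 37 degrees C with 500 pg/mL final TGF-beta. Unstimulated wells served as the full-inhibition control; stimulated DMSO wells = 0%.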
# IL1B secr inh – blocks inflammasome-driven IL-1 beta release; activity change, % at 57.5 µM; THP-1 LPS/ATP IL-1B secretion, AlphaLISA, 16 h; stronger effect = lower value; hit rate 4.7% among 360,000; in the data active = activity change below about -50%; inconclusive = mostly about -30% to -49%; also: % is scaled to controls: 0 for no effect and ±100 for the full control effect
#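 Secreted IL-1B measured by AlphaLISA bead assay after 16 h compound exposure of THP-1 cells; compounds (final up to 57.5 uM) added 1 h before LPS (250 ng/mL) and ATP (1.25 mM) stimulation; lower signal means less secretion.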
# * hit, by the source's call; i = inactive; u = inconclusive; x = not tested or not shown; [ ] = another dose, or the depositor's remark. In the library only some 19% were active in any assay of this set; here they are far more common. Unless noted, calls follow the shape of the dose curve; as a rule, active = well fitted curve in the direction sought with a large enough effect; inconclusive = small, poorly fitted or top-dose-only effect, or another doubt; inactive = no such curve, though single readings can be large; an effect the other way counts as inactive or inconclusive.
SMILES,HepG2 viability,TDP1 cell noCPT,TDP1 block,TDP1 cell CPT,TGFb inhibitor,IL1B secr inh
CCN(CC)c1ccc(NC(=O)c2ccco2)cc1,6.7%,-12.6%,-7.3%,-6.9%,7.0%,-12.5
CCOc1cc2sc(N3CCC(C(=O)Nc4ccc(C(C)C)cc4)CC3)nc2cc1Br,-38.2%,u,-3.9%,u,11.7%,x
CC(C)C(=O)Nc1ccc(NC(=O)c2cccc(F)c2)cn1,7.7%,u,-2.0%,-12.3%,-2.8%,-60.1*
COc1ccccc1N1CCN(C(=O)NCc2ccc(Cl)cc2)CC1,-11.8%,u,0.1%,-8.1%,0.0%,-21.7
COc1ccc(-c2cccc(N3CCN(c4ccccn4)CC3)n2)cc1OC,-21.7%,18.4µM*,x,16.4µM*,22.7%,28.8
CCOCCCn1c(SCC(=O)Nc2oc(C)c3c(C)n[nH]c(=O)c23)nc2ccccc2c1=O,5.4%,u,x,23.1µM*,2.5%,-24.7
C=C(C)CC1(c2ccccc2)Oc2ccccc2-c2nc3cc(Cl)c(Cl)cc3nc21 (configuration not stated),x,x,5.8%[21 µM],x,x,x
CC(C)C(=O)Nc1ccc(N2CCOCC2)c(S(=O)(=O)Nc2ccccc2Cl)c1,-2.1%,13µM*,-7.6%,u,-4.7%,-14.4
CC(=O)Nc1nnc(SCc2ccccc2F)s1,1.8%,-17.6%,0.0%,6.0%,-14.2%,-0.3
COCCCN1CCc2nc(SCC(=O)Nc3ccc(C)c(Cl)c3)[nH]c(=O)c2C1,-22.5%,u,-2.9%,u,9.0%,x
O=[N+]([O-])c1cc(Cl)ccc1NCCNc1ncc(C(F)(F)F)cc1Cl,-12.8%,-9.1%,5.3%,-10.7%,0.1%,-22.5
COc1ccc(N2CC(C(=O)Nc3cccc(OC(C)C)c3)CC2=O)cc1 (configuration not stated),2.4%,-19.4%,-6.1%,-8.8%,21.2%,11.4
CCCSc1nnc2[nH]c(=O)cc(C)n12,4.2%,-2.0%,2.6%,6.3%,-0.2%,x
O=C(NCC1CCCO1)c1cc(S(=O)(=O)N2CCCCC2)ccc1Cl (configuration not stated),-19.5%,5.3%,0.7%,24.1%,-4.9%,19.5
O=[N+]([O-])c1ccc(NN=Cc2cc(Br)ccc2O)nc1,-52.0%,1.3µM*,x,2.59µM*,u,104.6
Cc1cccc(OCCSc2nc(N)cc(N)n2)c1,-4.6%,20.6µM*,x,u,-5.9%,-27.2
CCCCC(=O)Nc1ccc2c(c1)nc(CCN1CCN(c3ccccn3)CC1)n2C,-4.4%,-22.4%,x,u,-14.2%,-12.5
COc1ccccc1N=C1SC(C(=O)Nc2cccc(Cl)c2Cl)C(N)=C1C(N)=O (configuration not stated),2.1%,3.26µM*,8.2%,2.91µM*,-10.1%,-22.7
CC(Oc1ccccc1)C(=O)N(CCC1=CCCCC1)c1c(N)n(Cc2ccccc2)c(=O)[nH]c1=O (configuration not stated),-79.6%,u,1.4%,u,17.8µM*,i
O=[N+]([O-])c1ccccc1CNc1ccc(F)c(Cl)c1,-19.0%,u,6.7%,-21.2%,-2.0%,-11.6
O=C(Cc1ccc(-c2ccccc2)cc1)NNC(=S)NCc1ccco1,-6.9%,16.4µM*,0.0%,u,-0.2%,18.5
COc1ccccc1CNc1nc(NCc2ccccc2OC)c2sccc2n1,-52.0%,14.6µM*,x,11.6µM*,u,-52.2*
